Measured values from PubChem BioAssay (NCI).
This is part of a sample that, as a whole, favours compounds with a hit. Of some 79,000 tested, about 15% had one in any assay. Cut-off read from the data, not from the text of the source: active = growth inhibition above about 70%; inactive = the rest.

How the values were obtained:
[1] = NCI Yeast Anticancer Drug Screen. Data for the rad52 strain (AID 147);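 note: 0% = growth of vehicle-treated control cultures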; settings: S. cerevisiae rad52 mutant growth inhibition, stronger effect = higher value
How it was run: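 Measured: yeast growth inhibition. System: strain with a defined DNA damage repair alteration. Reference: vehicle-treated control cultures.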

[2] = NCI Yeast Anticancer Drug Screen. Data for the wt1 strain (AID 149);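 note: 0% = growth of vehicle-treated wt1 cultures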; settings: S. cerevisiae wt1 strain (SPY 50644) growth inhibition, stronger effect = higher value
How it was run: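 wt1 yeast, compound-treated; % growth inhibition vs vehicle control.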

[3] = NCI Yeast Anticancer Drug Screen. Data for the rad50EPP+ strain (AID 151);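 note: 0% = growth of vehicle-treated control cultures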; settings: S. cerevisiae rad50 mutant strain, stronger effect = higher value
How it was run: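 One strain with a rad50 alteration (rad50EPP+) was compound-treated, its growth then compared to that of vehicle controls.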

[4] = NCI Yeast Anticancer Drug Screen. Data for the rad50 strain (AID 155);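 note: 0% = growth of vehicle-only cultures of the same strain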; settings: S. cerevisiae rad50 strain growth inhibition, stronger effect = higher value
How it was run: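 Genetically altered yeast (DNA repair pathway); compound treatment; growth inhibition vs vehicle ctrl.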

[5] = NCI Yeast Anticancer Drug Screen. Data for the mec2-1 strain (AID 157); settings: S. cerevisiae mec2-1 strain, stronger effect = higher value
How it was run: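 Test agents were screened against the mec2-1 yeast strain, with defined DNA repair or cell cycle alteration. Growth was scored as inhibition against vehicle-only controls.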

[6] = NCI Yeast Anticancer Drug Screen. Data for the rad14 strain (AID 159);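 note: 0% = growth of vehicle-treated control cultures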; settings: S. cerevisiae rad14 strain growth inhibition, stronger effect = higher value
How it was run: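 Test compounds were applied to a repair-deficient yeast strain. Its growth was then compared with that of cultures given vehicle alone, and inhibition was expressed relative to those controls.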

[7] = NCI Yeast Anticancer Drug Screen. Data for the sgs1 mgt1 strain (AID 161);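 note: 0% = growth of cultures given vehicle only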; settings: S. cerevisiae sgs1 mgt1 strain, stronger effect = higher value
How it was run: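 Test agents were incubated with a DNA-repair-mutant yeast strain. Growth was then read and compared against vehicle-treated controls.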

[8] = NCI Yeast Anticancer Drug Screen. Data for the CLN2oe strain (AID 163);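 note: 0% = growth of vehicle-only control cultures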; settings: S. cerevisiae CLN2oe strain, stronger effect = higher value
How it was run: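 Here, growth inhibition in a cell-cycle-altered yeast strain after compound exposure was quantified against vehicle control growth.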

[9] = NCI Yeast Anticancer Drug Screen. Data for the cln2 rad14 strain (AID 165);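 note: 0% = growth equal to vehicle treated cultures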; settings: S. cerevisiae cln2 rad14 strain, stronger effect = higher value
How it was run: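 Growth of compound-exposed yeast (cln2 rad14 genotype) measured and expressed as inhibition relative to vehicle.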

[10] = NCI Yeast Anticancer Drug Screen. Data for the bub3 strain (AID 167); settings: S. cerevisiae bub3 mutant strain, stronger effect = higher value
How it was run: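 Yeast carrying a defined mutation is treated with each compound, and growth is compared with that of vehicle-exposed cells to give inhibition.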

[11] = NCI Yeast Anticancer Drug Screen. Data for the wt2 strain (AID 169);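 note: 0% = growth of vehicle-treated yeast cultures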; settings: S. cerevisiae wt2 strain growth inhibition, stronger effect = higher value
How it was run: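 Genetically defined yeast strains from a DNA-repair/cell-cycle panel were used. Compound-exposed yeast growth was measured, and the inhibition was calculated relative to vehicle treatment.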

[12] = NCI Yeast Anticancer Drug Screen. Data for the mlh1 strain (AID 171);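 note: 0% = growth of vehicle-treated control cultures of the same strain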; settings: S. cerevisiae mlh1 strain growth inhibition, stronger effect = higher value
How it was run: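 Here the genetically defined yeast mutant is grown with each compound, and the extent to which its growth falls below that of vehicle-exposed cells is reported.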

[13] = NCI Yeast Anticancer Drug Screen. Data for the sgs1 strain (AID 173);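 note: 0% = growth of vehicle-only control cultures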; settings: S. cerevisiae sgs1 mutant, stronger effect = higher value
How it was run: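 Relative growth inhibition, referenced to vehicle, was determined in a yeast strain with a defined alteration affecting DNA damage repair or cell cycle control after compound exposure.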

[14] = NCI Yeast Anticancer Drug Screen. Data for the mlh1 rad18 strain (AID 175); settings: S. cerevisiae mlh1 rad18 strain growth inhibition, stronger effect = higher value
How it was run: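 In this whole-cell yeast screen, a strain with altered DNA damage repair is challenged with compound, and its growth is measured against matched vehicle-treated controls.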

[15] = NCI Yeast Anticancer Drug Screen. Data for the rad18 strain (AID 177); settings: S. cerevisiae rad18 mutant growth inhibition, stronger effect = higher value
How it was run: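 Screen uses a yeast strain with a defined lesion in DNA damage repair; compound effect is read as loss of growth compared to untreated vehicle cultures.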

[16] = at 5.0 µM (retest, dose inferred, filed as 0.5)
[17] = at 50.0 µM (retest, dose inferred, filed as 5.0)

Measured: growth inhibition

CCCCCCOC(=O)NCCOC(=O)Nc1ccccc1
inactive: [1]; at 1.2 µM 1% | [1]; at 3.7 µM 3% | [1]; at 11.0 µM 7% | [1]; at 33.0 µM 7% | [1]; at 100.0 µM 6% | [2]; at 1.2 µM 1% | [2]; at 3.7 µM 1% | [2]; at 11.0 µM 2% | [2]; at 33.0 µM 2% | [2]; at 100.0 µM 1% | [3]; at 1.2 µM 3% | [3]; at 3.7 µM 6% | [3]; at 11.0 µM 11% | [3]; at 33.0 µM 17% | [3]; at 100.0 µM 15% | [4]; at 1.2 µM 4% | [4]; at 3.7 µM 5% | [4]; [16] 0% | [4]; at 11.0 µM 7% | [4]; at 33.0 µM 8% | [4]; [17] 5% | [4]; at 50.0 µM 19.7% | [4]; at 100.0 µM 7% | [5]; at 1.2 µM 0% | [5]; at 3.7 µM 3% | [5]; [16] -5% | [5]; at 11.0 µM 3% | [5]; at 33.0 µM 5% | [5]; [17] 1% | [5]; at 50.0 µM 6.15% | [5]; at 100.0 µM 8% | [6]; at 1.2 µM 6% | [6]; at 3.7 µM 7% | [6]; at 11.0 µM 12% | [6]; at 33.0 µM 17% | [6]; at 100.0 µM 16% | [7]; [16] 12% | [7]; [17] 10% | [7]; at 50.0 µM 20.2% | [8]; at 1.2 µM 1% | [8]; at 3.7 µM 4% | [8]; at 11.0 µM 1% | [8]; at 33.0 µM 3% | [8]; at 100.0 µM -2% | [9]; [16] 5% | [9]; [17] 19% | [9]; at 50.0 µM 6.5% | [10]; at 1.2 µM 3% | [10]; at 3.7 µM 2% | [10]; [16] 9% | [10]; at 11.0 µM 5% | [10]; at 33.0 µM 1% | [10]; [17] -2% | [10]; at 50.0 µM 11.1% | [10]; at 100.0 µM 0% | [11]; at 1.2 µM 1% | [11]; at 3.7 µM -1% | [11]; at 11.0 µM -1% | [11]; at 33.0 µM 0% | [11]; at 100.0 µM -2% | [12]; at 1.2 µM -1% | [12]; at 3.7 µM -1% | [12]; at 11.0 µM 2% | [12]; at 33.0 µM 4% | [12]; at 100.0 µM 6% | [13]; at 1.2 µM 2% | [13]; at 3.7 µM 2% | [13]; at 11.0 µM 3% | [13]; at 33.0 µM 9% | [13]; at 100.0 µM 9% | [14]; [16] 19% | [14]; [17] 53% | [14]; at 50.0 µM 17.7% | [15]; at 1.2 µM 2% | [15]; at 3.7 µM 2% | [15]; at 11.0 µM 13% | [15]; at 33.0 µM 4% | [15]; at 100.0 µM 6%
